From PubChem BioAssay AID1159580 (chemical genetic matrix, 2015)
Values joined by “and” are separate entries in the source; they are usually repeats but may differ in a detail not shown here. Equal entries are not always repeated. Hit rate of the full screen: of about 5,500 compounds, about 2,000 (36%) were called active. About 18% were inconclusive and are not listed. Cut-off read from the data, not from the text of the source: active = normalized growth mostly below about 0.91 (no sharp cut-off); inconclusive = no clear call, values can overlap the other calls; inactive = mostly above about 0.92. Some of the results follow.

Test: chemical genetic growth profiling, strain panel (AID 1159580);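 note: tested at 20 µM; growth read once vehicle control cultures reached saturation at 30 °C; 1 = growth at the plate median or of vehicle wells; lower values mean less growth of the strain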
Details: S. cerevisiae deletion strains, growth OD

Measured: normalized growth

COc1ccc(C(=O)c2ccccc2)c(O)c1
active: locus YAL026C, strain drs2, stronger effect = lower value 0.74 | locus YAL030W, strain snc1, stronger effect = lower value 0.841 | locus YBL061C, strain skt5, stronger effect = lower value 0.762 | locus YBR009C, strain hhf1, stronger effect = lower value 0.789 | locus YBR023C, strain chs3, stronger effect = lower value 0.807 | locus YBR171W, strain sec66, stronger effect = lower value 0.769 | locus YBR231C, strain swc5, stronger effect = lower value 0.834 | locus YBR279W, strain paf1, stronger effect = lower value 0.854 | locus YCL011C, strain gbp2, stronger effect = lower value 0.78 | locus YCL016C, strain dcc1, stronger effect = lower value 0.792 | locus YCL061C, strain MRC1, stronger effect = lower value 0.791 | locus YCL069W, strain vba3, stronger effect = lower value 0.779 | locus YCR088W, strain abp1, stronger effect = lower value 0.833 | locus YDL005C, strain med2, stronger effect = lower value 0.903 | locus YDL035C, strain GPR1, stronger effect = lower value 0.855 | locus YDL040C, strain nat1, stronger effect = lower value 0.861 | locus YDL074C, strain BRE1, stronger effect = lower value 0.691 | locus YDL192W, strain arf1, stronger effect = lower value 0.808 | locus YDR001C, strain nth1, stronger effect = lower value 0.863 | locus YDR069C, strain doa4, stronger effect = lower value 0.879 | locus YDR101C, strain arx1, stronger effect = lower value 0.868 | locus YDR137W, strain rgp1, stronger effect = lower value 0.451 | locus YDR159W, strain sac3, stronger effect = lower value 0.671 | locus YDR162C, strain NBP2, stronger effect = lower value 0.671 | locus YDR195W, strain ref2 1.16 [resistant] | locus YDR297W, strain sur2, stronger effect = lower value 0.853 | locus YDR318W, strain mcm21, stronger effect = lower value 0.833 | locus YDR334W, strain swr1, stronger effect = lower value 0.859 | locus YDR335W, strain msn5, stronger effect = lower value 0.758 | locus YDR388W, stronger effect = lower value 0.881 | locus YDR392W, strain spt3, stronger effect = lower value 0.43 | locus YDR502C, strain sam2, stronger effect = lower value 0.804 | locus YEL003W, strain gim4, stronger effect = lower value 0.778 | locus YEL037C, strain rad23, stronger effect = lower value 0.841 | locus YEL061C, strain CIN8 (second series), stronger effect = lower value 0.813 | locus YER015W, strain faa2, stronger effect = lower value 0.752 | locus YER016W, strain bim1, stronger effect = lower value 0.862 | locus YER110C, stronger effect = lower value 0.891 | locus YER111C, strain swi4, stronger effect = lower value 0.797 | locus YER155C, strain BEM2 (second series), stronger effect = lower value 0.24 | locus YER155C, strain BEM2, stronger effect = lower value 0.926 | locus YER167W, strain BCK2, stronger effect = lower value 0.837 | locus YFR010W, strain ubp6, stronger effect = lower value 0.888 | locus YGL078C, strain dbp3, stronger effect = lower value 0.911 | locus YGL086W, strain mad1, stronger effect = lower value 0.828 | locus YGL167C, strain pmr1, stronger effect = lower value 0.772 | locus YGL173C, strain kem1, stronger effect = lower value 0.72 | locus YGL227W, strain vid30, stronger effect = lower value 0.84 | locus YGL240W, strain doc1, stronger effect = lower value 0.609 | locus YGL253W, strain hxk2, stronger effect = lower value 0.686 | locus YGR135W, strain pre9, stronger effect = lower value 0.729 | locus YGR229C, strain SMI1, stronger effect = lower value 0.558 | locus YGR252W, strain gcn5, stronger effect = lower value 0.666 | locus YHR013C, strain ard1, stronger effect = lower value 0.757 | locus YHR027C, strain rpn1, stronger effect = lower value 0.87 | locus YHR079C, strain IRE1 (second series), stronger effect = lower value 0.894 | locus YHR079C, strain IRE1, stronger effect = lower value 0.842 | locus YHR094C, strain hxt1, stronger effect = lower value 0.915 | locus YHR142W, strain chs7, stronger effect = lower value 0.541 | locus YHR200W, strain rpn10, stronger effect = lower value 0.861 | locus YIL066C, strain RNR3, stronger effect = lower value 0.827 | locus YIL125W, strain kgd1, stronger effect = lower value 0.898 | locus YIR030C, strain dcg1, stronger effect = lower value 0.906 | locus YJL092W, strain hpr5, stronger effect = lower value 0.827 | locus YJL095W, strain BCK1 (second series), stronger effect = lower value 0.703 | locus YJL095W, strain BCK1, stronger effect = lower value 0.699 and 0.86 | locus YJL115W, strain asf1, stronger effect = lower value 0.869 | locus YJL129C, strain trk1, stronger effect = lower value 0.649 | locus YJL154C, strain vps35, stronger effect = lower value 0.882 | locus YJL164C, strain tpk1, stronger effect = lower value 0.805 | locus YJL166W, strain qcr8, stronger effect = lower value 0.742 | locus YJL168C, strain set2, stronger effect = lower value 0.913
0.755 (active) and 0.874 (inactive): locus YHR030C, strain SLT2, stronger effect = lower value
inactive: locus YAL013W, strain DEP1, stronger effect = lower value 0.914 | locus YAL021C, strain ccr4, stronger effect = lower value 0.918 | locus YBR021W, strain FUR4, stronger effect = lower value 0.975 | locus YBR229C, strain ROT2, stronger effect = lower value 0.956 | locus YCL029C, strain bik1, stronger effect = lower value 0.92 | locus YDL101C, strain DUN1, stronger effect = lower value 0.963 | locus YDL134C, strain PPH21, stronger effect = lower value 0.949 | locus YDL185W, strain tfp1, stronger effect = lower value 0.908 | locus YDR150W, strain NUM1, stronger effect = lower value 0.934 | locus YEL061C, strain CIN8, stronger effect = lower value 0.939 | locus YGL248W, strain PDE1, stronger effect = lower value 0.944 | locus YGR078C, strain PAC10, stronger effect = lower value 0.859 | locus YHR129C, strain ARP1, stronger effect = lower value 0.936 | locus YIL073C, strain SPO22, stronger effect = lower value 0.75 | locus YJL134W, strain LCB3, stronger effect = lower value 0.945 | locus YJL187C, strain SWE1 (second series), stronger effect = lower value 0.943 | locus YJR043C, strain POL32, stronger effect = lower value 0.879 | locus YJR066W, strain TOR1, stronger effect = lower value 0.835
